# In PubChem BioAssay AID1159580 (chemical genetic matrix, 2015):
# The whole screen tested about 5,500 compounds, of which about 2,000 (36%) were called active. Not shown: some 18% with an inconclusive outcome. The list shows a part of the results. A number with no mark means an inactive call. Rule as the data show it: active = normalized growth mostly below about 0.91 (no sharp cut-off); inconclusive = no clear call, values can overlap the other calls; inactive = mostly above about 0.92.
# Test: chemical genetic growth profiling, strain panel (AID 1159580);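 also: tested at 20 µM; growth read once vehicle control cultures reached saturation at 30 °C; 1 = growth at the plate median or of vehicle wells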
# Conditions: S. cerevisiae deletion strains, growth OD
# [1] = locus YAR019C, strain CDC15, stronger effect = lower value
# [2] = locus YBL105C, strain PKC1, stronger effect = lower value
# [3] = locus YBR135W, strain CKS1, stronger effect = lower value
# [4] = locus YBR136W, strain MEC1, stronger effect = lower value
# [5] = locus YBR160W, strain CDC28, stronger effect = lower value
# [6] = locus YDL017W, strain CDC7, stronger effect = lower value
# [7] = locus YDL028C, strain MPS1, stronger effect = lower value
# [8] = locus YDL101C, strain DUN1, stronger effect = lower value
# [9] = locus YDL108W, strain KIN28, stronger effect = lower value
# [10] = locus YDL132W, strain cdc53, stronger effect = lower value
# [11] = locus YDL214C, strain PRR2, stronger effect = lower value
# [12] = locus YDR052C, strain DBF4, stronger effect = lower value
# [13] = locus YDR054C, strain cdc34, stronger effect = lower value
# [14] = locus YDR226W, strain ADK1, stronger effect = lower value
# [15] = locus YDR477W, strain SNF1, stronger effect = lower value
# [16] = locus YER123W, strain YCK3, stronger effect = lower value
# [17] = locus YER133W, strain GLC7, stronger effect = lower value
# [18] = locus YFL009W, strain cdc4, stronger effect = lower value
# [19] = locus YFL029C, strain CAK1, stronger effect = lower value
# [20] = locus YFR003C, strain YPI1, stronger effect = lower value
# [21] = locus YFR019W, strain FAB1, stronger effect = lower value
# [22] = locus YFR028C, strain CDC14, stronger effect = lower value
# [23] = locus YGR040W, strain KSS1, stronger effect = lower value
# [24] = locus YGR052W, strain FMP48, stronger effect = lower value
# [25] = locus YGR092W, strain DBF2, stronger effect = lower value
# [26] = locus YHR030C, strain SLT2, stronger effect = lower value
# [27] = locus YHR079C, strain IRE1, stronger effect = lower value
# [28] = locus YHR082C, strain KSP1, stronger effect = lower value
# [29] = locus YHR205W, strain SCH9, stronger effect = lower value
# [30] = locus YIL147C, strain SLN1, stronger effect = lower value
# [31] = locus YJL095W, strain BCK1, stronger effect = lower value
# [32] = locus YJL128C, strain PBS2, stronger effect = lower value
# [33] = locus YJL157C, strain FAR1, stronger effect = lower value
# [34] = locus YJR016C, strain ILV3, stronger effect = lower value
# [35] = locus YJR066W, strain TOR1 (second series), stronger effect = lower value
# [36] = locus YJR066W, strain TOR1, stronger effect = lower value
# [37] = locus YKL048C, strain ELM1, stronger effect = lower value
# [38] = locus YKL067W, strain YNK1, stronger effect = lower value
# [39] = locus YKL101W, strain HSL1, stronger effect = lower value
# [40] = locus YKL193C, strain SDS22, stronger effect = lower value
# [41] = locus YKL203C, strain TOR2, stronger effect = lower value
# [42] = locus YLR113W, strain HOG1, stronger effect = lower value
# [43] = locus YLR133W, strain CKI1, stronger effect = lower value
# [44] = locus YLR403W, strain SFP1, stronger effect = lower value
# [45] = locus YML070W, strain DAK1, stronger effect = lower value
# [46] = locus YMR001C, strain CDC5, stronger effect = lower value
# [47] = locus YMR205C, strain PFK2 (second series), stronger effect = lower value
# [48] = locus YMR277W, strain FCP1, stronger effect = lower value
# [49] = locus YNL006W, strain LST8, stronger effect = lower value
# [50] = locus YNL020C, strain ARK1, stronger effect = lower value
# [51] = locus YNL161W, strain CBK1, stronger effect = lower value
# [52] = locus YNL183C, strain NPR1, stronger effect = lower value
# [53] = locus YNL207W, strain RIO2, stronger effect = lower value
# [54] = locus YNL222W, strain SSU72, stronger effect = lower value
# [55] = locus YNL307C, strain MCK1 (second series), stronger effect = lower value
# [56] = locus YOL078W, strain AVO1, stronger effect = lower value
# [57] = locus YOL136C, strain PFK27, stronger effect = lower value
# [58] = locus YOR061W, strain CKA2, stronger effect = lower value
# [59] = locus YOR119C, strain RIO1, stronger effect = lower value
# [60] = locus YOR231W, strain MKK1, stronger effect = lower value
# [61] = locus YOR329C, strain SCD5, stronger effect = lower value
# [62] = locus YPL031C, strain PHO85, stronger effect = lower value
# [63] = locus YPL153C, strain RAD53, stronger effect = lower value
# [64] = locus YPL204W, strain HRR25, stronger effect = lower value
# [65] = locus YPL209C, strain IPL1, stronger effect = lower value
# [66] = locus YPL256C, strain CLN2, stronger effect = lower value
# [67] = locus YPR025C, strain CCL1, stronger effect = lower value
# [68] = locus YPR106W, strain ISR1, stronger effect = lower value
# [69] = locus YPR111W, strain DBF20, stronger effect = lower value
# [70] = strain NNK1, stronger effect = lower value
# [71] = strain TSCII, stronger effect = lower value
structure (smiles),measurement,setting,value
O=C(Nc1ccc(N2CCOCC2)cc1)c1ccc(-n2cccn2)cc1,normalized growth,[1],0.994
same,normalized growth,[2],0.982
same,normalized growth,[3],0.974
same,normalized growth,[4],0.979
same,normalized growth,[5],0.975
same,normalized growth,[6],0.983
same,normalized growth,[7],0.985
same,normalized growth,[8],0.981
same,normalized growth,[9],0.974
same,normalized growth,[10],0.973
same,normalized growth,[11],0.959
same,normalized growth,[12],0.985
same,normalized growth,[13],0.987
same,normalized growth,[14],0.982
same,normalized growth,[15],0.96
same,normalized growth,[16],0.915
same,normalized growth,[17],0.957
same,normalized growth,[18],0.988
same,normalized growth,[19],0.988
same,normalized growth,[20],0.988
same,normalized growth,[21],0.955
same,normalized growth,[22],0.977
same,normalized growth,[23],0.953
same,normalized growth,[24],1.01
same,normalized growth,[25],0.991
same,normalized growth,[26],1.13
same,normalized growth,[27],1.1
same,normalized growth,[28],1.07
same,normalized growth,[29],0.982
same,normalized growth,[30],0.972
same,normalized growth,[31],1
same,normalized growth,[32],0.95
same,normalized growth,[33],0.966
same,normalized growth,[34],0.986
same,normalized growth,[35],0.96
same,normalized growth,[36],1.1
same,normalized growth,[37],0.946
same,normalized growth,[38],0.954
same,normalized growth,[39],0.931
same,normalized growth,[40],0.981
same,normalized growth,[41],1.04
same,normalized growth,[42],0.9
same,normalized growth,[43],0.962
same,normalized growth,[44],0.984
same,normalized growth,[45],0.928
same,normalized growth,[46],0.983
same,normalized growth,[47],0.95
same,normalized growth,[48],0.985
same,normalized growth,[49],0.979
same,normalized growth,[50],0.96
same,normalized growth,[51],0.978
same,normalized growth,[52],1.03
same,normalized growth,[53],0.979
same,normalized growth,[54],0.977
same,normalized growth,[55],0.958
same,normalized growth,[56],0.972
same,normalized growth,[57],0.923
same,normalized growth,[58],0.952
same,normalized growth,[59],1.01
same,normalized growth,[60],0.949
same,normalized growth,[61],0.985
same,normalized growth,[62],0.962
same,normalized growth,[63],0.958
same,normalized growth,[64],0.924
same,normalized growth,[65],0.979
same,normalized growth,[66],1.02
same,normalized growth,[67],0.982
same,normalized growth,[68],0.976
same,normalized growth,[69],0.968
same,normalized growth,[70],0.977
same,normalized growth,[71],0.982
O=C(CCNNC(=O)c1ccncc1)NCc1ccccc1,normalized growth,"locus YAL040C, strain CLN3, stronger effect = lower value",0.999
same,normalized growth,"locus YCL061C, strain MRC1 (second series), stronger effect = lower value",1
same,normalized growth,"locus YDR150W, strain NUM1, stronger effect = lower value",0.998
same,normalized growth,"locus YDR363W, strain ESC2, stronger effect = lower value",0.959
same,normalized growth,"locus YER002W, strain NOP16, stronger effect = lower value",0.994
same,normalized growth,"locus YGR229C, strain SMI1, stronger effect = lower value",0.986
same,normalized growth,[26],0.978
same,normalized growth,[27],0.975
same,normalized growth,[31],0.972
same,normalized growth,[36],0.961
same,normalized growth,"locus YJR075W, strain HOC1, stronger effect = lower value",0.994
same,normalized growth,[42],0.966
same,normalized growth,"locus YMR263W, strain SAP30, stronger effect = lower value",0.994
same,normalized growth,"locus YNL153C, strain GIM3, stronger effect = lower value",0.99
same,normalized growth,"locus YNL175C, strain NOP13, stronger effect = lower value",0.996
same,normalized growth,[52],0.931
same,normalized growth,"locus YNL197C, strain WHI3, stronger effect = lower value",0.993
same,normalized growth,"locus YNL224C, strain SQS1, stronger effect = lower value",0.998
same,normalized growth,"locus YOR083W, strain WHI5 (second series), stronger effect = lower value",1
same,normalized growth,[60],0.97
same,normalized growth,"locus YPL055C, strain LGE1, stronger effect = lower value",0.987
same,normalized growth,"locus YPL241C, strain CIN2, stronger effect = lower value",1
same,normalized growth,[66],0.974
O=C(NCc1ccncc1)c1ccc(-n2cccn2)cc1,normalized growth,[1],0.989
same,normalized growth,[2],0.984
same,normalized growth,[3],0.982
same,normalized growth,[4],0.982
same,normalized growth,[5],0.984
same,normalized growth,[6],0.992
same,normalized growth,[7],0.983
same,normalized growth,[8],0.982
same,normalized growth,[9],0.982
same,normalized growth,[10],0.984
same,normalized growth,[11],0.972
same,normalized growth,[12],0.987
same,normalized growth,[13],0.988
same,normalized growth,[14],0.983
same,normalized growth,[15],0.972
same,normalized growth,[16],0.941
same,normalized growth,[17],0.969
same,normalized growth,[18],0.981
same,normalized growth,[19],0.988
same,normalized growth,[20],0.98
same,normalized growth,[21],0.962
same,normalized growth,[22],0.979
same,normalized growth,[23],0.96
same,normalized growth,[24],1
same,normalized growth,[25],0.985
same,normalized growth,[26],1.11
same,normalized growth,[27],1.1
same,normalized growth,[28],1.05
same,normalized growth,[29],0.985
same,normalized growth,[30],0.982
same,normalized growth,[31],0.981
same,normalized growth,[32],0.953
same,normalized growth,[33],0.973
same,normalized growth,[34],0.984
same,normalized growth,[35],0.971
same,normalized growth,[36],1.09
same,normalized growth,[37],0.959
same,normalized growth,[38],0.972
same,normalized growth,[39],0.962
same,normalized growth,[40],0.976
same,normalized growth,[41],1.03
same,normalized growth,[42],0.854 (active)
same,normalized growth,[43],0.955
same,normalized growth,[44],0.99
same,normalized growth,[45],0.954
same,normalized growth,[46],0.984
same,normalized growth,[47],0.973
same,normalized growth,[48],0.978
same,normalized growth,[49],0.993
same,normalized growth,[50],0.974
same,normalized growth,[51],0.985
same,normalized growth,[52],1.02
same,normalized growth,[53],0.981
same,normalized growth,[54],0.982
same,normalized growth,[55],0.966
same,normalized growth,[56],0.981
same,normalized growth,[57],0.928
same,normalized growth,[58],0.965
same,normalized growth,[59],1.02
same,normalized growth,[60],0.95
same,normalized growth,[61],0.986
same,normalized growth,[62],0.964
same,normalized growth,[63],0.969
same,normalized growth,[64],0.935
same,normalized growth,[65],0.984
same,normalized growth,[66],1.02
same,normalized growth,[67],0.987
same,normalized growth,[68],0.982
same,normalized growth,[69],0.968
same,normalized growth,[70],0.984
same,normalized growth,[71],0.981
